Outcome data for 13 compounds are collected here from PubChem BioAssay (EPA / NIEHS).

Structures are written as SMILES. Results filed as inconclusive are left out. The source made the active and inactive calls. The calls were made as follows: active = hit-call score of the fitted dose curve at least 0.9, where 1 is the maximum; inconclusive = response in the unintended direction; inactive = score below 0.9.

Chain of human Sirtuin 1 (SIRT1), SIRT1 (gene 23411) (Q96EB6 whole entry, looked up): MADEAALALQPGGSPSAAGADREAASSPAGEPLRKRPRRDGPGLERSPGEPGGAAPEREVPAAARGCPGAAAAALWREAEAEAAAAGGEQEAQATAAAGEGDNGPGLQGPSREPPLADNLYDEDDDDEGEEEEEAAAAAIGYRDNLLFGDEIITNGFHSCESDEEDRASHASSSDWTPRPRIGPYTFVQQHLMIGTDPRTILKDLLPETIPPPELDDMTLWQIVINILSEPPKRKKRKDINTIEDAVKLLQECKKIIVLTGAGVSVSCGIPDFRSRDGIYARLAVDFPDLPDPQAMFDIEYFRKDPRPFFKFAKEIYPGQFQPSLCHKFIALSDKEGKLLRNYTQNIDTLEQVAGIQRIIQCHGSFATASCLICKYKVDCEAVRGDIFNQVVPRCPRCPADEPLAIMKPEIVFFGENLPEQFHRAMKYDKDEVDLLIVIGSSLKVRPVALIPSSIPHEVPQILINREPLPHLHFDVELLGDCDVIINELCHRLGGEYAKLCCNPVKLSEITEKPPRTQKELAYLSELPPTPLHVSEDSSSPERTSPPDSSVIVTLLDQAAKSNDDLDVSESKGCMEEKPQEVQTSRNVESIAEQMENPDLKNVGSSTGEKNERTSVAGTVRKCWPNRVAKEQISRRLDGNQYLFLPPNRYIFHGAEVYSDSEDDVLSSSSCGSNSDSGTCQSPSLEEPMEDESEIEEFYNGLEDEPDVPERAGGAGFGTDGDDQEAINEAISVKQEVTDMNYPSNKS
Chain of human Protein Tyrosine Phosphatase Non-receptor Type 6 (PTPN6), PTPN6 (gene 5777) (P29350 whole entry, looked up): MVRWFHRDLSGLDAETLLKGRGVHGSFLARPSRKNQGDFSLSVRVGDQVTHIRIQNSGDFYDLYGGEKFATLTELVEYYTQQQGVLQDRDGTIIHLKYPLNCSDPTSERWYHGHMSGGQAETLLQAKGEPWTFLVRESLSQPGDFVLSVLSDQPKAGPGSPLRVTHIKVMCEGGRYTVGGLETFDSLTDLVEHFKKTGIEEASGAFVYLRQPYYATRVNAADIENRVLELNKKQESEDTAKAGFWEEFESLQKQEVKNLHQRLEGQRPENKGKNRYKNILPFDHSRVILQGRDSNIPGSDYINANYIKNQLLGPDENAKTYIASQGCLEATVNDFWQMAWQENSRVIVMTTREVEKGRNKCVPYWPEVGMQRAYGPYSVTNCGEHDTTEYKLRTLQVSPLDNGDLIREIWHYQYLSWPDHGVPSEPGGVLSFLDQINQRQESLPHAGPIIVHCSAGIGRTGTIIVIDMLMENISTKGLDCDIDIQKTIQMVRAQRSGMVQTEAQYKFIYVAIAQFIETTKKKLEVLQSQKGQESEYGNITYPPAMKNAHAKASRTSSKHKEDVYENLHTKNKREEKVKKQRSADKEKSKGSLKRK
Chain of human Protein Tyrosine Phosphatase Non-receptor Type 9 (PTPN9), PTPN9 (gene 5780) (P43378 whole entry, looked up): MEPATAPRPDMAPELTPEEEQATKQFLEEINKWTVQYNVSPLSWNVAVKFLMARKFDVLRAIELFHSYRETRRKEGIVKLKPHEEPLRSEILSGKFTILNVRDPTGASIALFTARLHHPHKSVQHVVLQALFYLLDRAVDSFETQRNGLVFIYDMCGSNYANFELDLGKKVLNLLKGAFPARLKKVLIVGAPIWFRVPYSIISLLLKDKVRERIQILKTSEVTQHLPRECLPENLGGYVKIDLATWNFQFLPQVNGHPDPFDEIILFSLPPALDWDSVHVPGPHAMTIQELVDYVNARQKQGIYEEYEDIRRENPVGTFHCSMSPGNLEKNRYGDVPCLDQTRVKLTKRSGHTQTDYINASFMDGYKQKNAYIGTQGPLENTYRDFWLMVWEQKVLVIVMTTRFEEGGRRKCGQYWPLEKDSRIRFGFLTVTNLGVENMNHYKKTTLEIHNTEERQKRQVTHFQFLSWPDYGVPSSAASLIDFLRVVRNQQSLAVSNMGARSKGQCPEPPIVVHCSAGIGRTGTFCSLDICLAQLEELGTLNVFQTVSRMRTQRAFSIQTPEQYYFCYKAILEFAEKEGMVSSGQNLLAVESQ

The target in the first test is human Protein Tyrosine Phosphatase Non-receptor Type 9 (PTPN9), PTPN9 (gene 5780) (UniProt P43378). Put plainly: NVS_ENZ_hPTPN9: NovaScreen (NVS) Enzymatic Assay for human Protein Tyrosine Phosphatase Non-receptor Type 9 (PTPN9) (AID 2283209). The gist of the method:
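Sf9-expressed enzyme in a cell-free assay, fluorescence read 1.33 h after dosing with mobility-shift separation of substrate and product. Tested at 25 uM in duplicate, then up to 50 uM; signal loss versus DMSO.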
Take `CCCCC(CC)COC(=O)c1ccc(C(=O)OCC(CC)CCCC)cc1` (stereo not given): the compound was classed as inactive.
For `CC(C)=CCC/C(C)=C/CO`, the outcome was inactive.
On the same count and under the same terms, the value for `O=C1OC(=O)C2C3C=CC(C3)C12` (stereo not given) was “inactive”.
On the same count and under the same terms, to `O=c1n(CC2CO2)c(=O)n(CC2CO2)c(=O)n1CC1CO1` (stereo not given) belongs “inactive”.

Another test has as its target human Protein Tyrosine Phosphatase Non-receptor Type 6 (PTPN6), PTPN6 (gene 5777) (UniProt P29350). Put plainly: NVS_ENZ_hPTPN6: NovaScreen (NVS) Enzymatic Assay for human Protein Tyrosine Phosphatase Non-receptor Type 6 (PTPN6) (AID 2283210). The gist of the method: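 Recombinant human PTPN6 from SF9 cells, enzyme activity followed by fluorescence after mobility-shift separation of substrate and product at 1.33 h. Chemicals first tested at a single 25 uM in duplicate, then confirmed across concentration series; loss of signal relative to DMSO.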
Consider `CC(C)CCCCCCCOC(=O)CCCCC(=O)OCCCCCCCC(C)C`, for which the call was inactive.
Still for that read-out and setting: to `NC(=O)NO` belongs “inactive”; to `O=C1CCCCCN1`, “inactive”.
Still for that read-out and setting: to `O=C1OC(=O)C2C3C=CC(C3)C12` (stereo not given) belongs “inactive”; to `O=c1n(CC2CO2)c(=O)n(CC2CO2)c(=O)n1CC1CO1` (stereo not given), “inactive”.

In the next test the target is human Sirtuin 2 (SIRT2), SIRT2 (gene 22933) (UniProt Q8IXJ6). The test can be described thus: NVS_ENZ_hSIRT2: NovaScreen (NVS) Enzymatic Assay for human Sirtuin 2 (SIRT2) (AID 2283217). The gist of the method: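 Single-point duplicate screen at 25 uM, then concentration-response (max 50 uM) for chemicals passing threshold. Enzyme activity of recombinant human SIRT2 measured after 1 hr by fluorescence with mobility-shift separation of product; DMSO baseline.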
Chain of human Sirtuin 2 (SIRT2), SIRT2 (gene 22933) (Q8IXJ6 whole entry, looked up): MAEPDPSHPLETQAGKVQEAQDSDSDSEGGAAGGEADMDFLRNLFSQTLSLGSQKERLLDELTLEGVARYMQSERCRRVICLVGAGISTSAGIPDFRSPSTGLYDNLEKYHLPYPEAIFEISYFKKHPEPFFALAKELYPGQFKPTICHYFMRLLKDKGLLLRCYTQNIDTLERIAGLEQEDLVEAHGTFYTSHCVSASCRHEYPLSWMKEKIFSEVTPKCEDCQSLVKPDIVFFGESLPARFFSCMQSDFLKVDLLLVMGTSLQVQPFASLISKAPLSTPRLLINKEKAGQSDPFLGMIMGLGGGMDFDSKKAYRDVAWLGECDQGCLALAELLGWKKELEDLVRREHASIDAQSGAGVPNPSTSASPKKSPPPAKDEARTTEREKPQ
For `CC(=O)OCCC(C)C`, the compound was classed as inactive.
Same read-out and setting: to `Cc1c(-c2cccnc2)c2ccccc2n1CCCCC(=O)O` belongs “inactive”; to `CNS(=O)(=O)c1cc(C(=O)N2CCC(CCN3C4CCC3CC(n3c(C)nc5ccccc53)C4)(c3cccc(F)c3)CC2)c(Cl)cc1F` (stereo not given), “inactive”.

The target in a further test is human Sirtuin 1 (SIRT1), SIRT1 (gene 23411) (UniProt Q96EB6). The test can be described thus: NVS_ENZ_hSIRT1: NovaScreen (NVS) Enzymatic Assay for human Sirtuin 1 (SIRT1) (AID 2283219). The gist of the method:
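Cell-free recombinant SIRT1 with a fluorescent substrate; substrate and product separated by electrophoretic mobility shift and read by fluorescence intensity, 1 h after dosing. Primary screen at 25 uM in duplicate; hits re-run in concentration-response up to 50 uM, relative to DMSO.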
For `Nc1cccc(N)c1`, the outcome was inactive.
On the same count and under the same terms, the value for `Oc1ccc2c(c1)-c1ccccc1C2` was “inactive”; that for `CNCc1ccc(NC(=O)c2c[nH]c3c2C(=O)CCC3)cc1` was “inactive”.
